Results on 13 compounds are retold here after PubChem BioAssay.

The source made the active and inactive calls. Unless noted, how the calls were made is not given here.

Experiment [1] is described as follows: resazurin metabolic signal in HepG2 cells – cell-based, resazurin fluorescence, 24 h, PK04 Diversity Set, profiling panel (AID 1172). Further: test concentration not given here. The settings on record: HepG2 viability, higher = more signal. For orientation: The colour change of resazurin is a common sign of viable cells or microbes.
A short description of experiment [2]: budding yeast growth changes without added modifier – OD600, strain BY4716, 24 h, basal condition, primary screen (AID 1173). The settings on record: S. cerevisiae BY4716 growth, OD600, 24 h; higher = more signal, called active from +8 up or from −8 down.
The nature of experiment [3]: viability profiling in MM1S myeloma cells – cell-based, resazurin fluorescence, basal, 24 h, PK04 Diversity Set, profiling panel (AID 1174).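 Further: MM1S multiple myeloma cell line; test concentration not given here.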 The settings on record: higher = more signal, called active from +8 up or from −8 down.
Experiment [4] concerns the target Dihydroorotate dehydrogenase (quinone), mitochondrial (Plasmodium falciparum (isolate 3D7)) (UniProt Q08210). Nature of the experiment: inhibition of P. falciparum DHODH – biochemical, C-terminal His tag, absorbance 600 nm, primary screen (AID 1175).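 Further: recombinant parasite enzyme with a five histidine tag at its C terminus; test concentration not given here.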 The settings on record: PfDHODH enzyme, DCIP absorbance 600 nm; higher = more signal, called active from +8 up or from −8 down.

Experiment [5] can be described thus: inhibition of PAO1 biofilm formation – strain PAO1, LB-PBS medium, absorbance 600 nm, primary screen (AID 1176). Further: test concentration not given here. The settings on record: P. aeruginosa PAO1 growth/biofilm, A600, 12 h; higher = more signal.
Experiment [6] is described as follows: growth modulation of vineyard yeast isolate – strain RM11-1a, OD600, basal, 24 h, primary screen (AID 1177).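 Further: cultures grown under basal conditions with no added stressor; test concentration not given here.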 The settings on record: S. cerevisiae RM11-1a growth, OD600, 24 h; higher = more signal, called active from +8 up or from −8 down.
Experiment [7] is described as follows: growth of efflux-deficient E. coli DRC39 – strain DRC39, OD650, 24 h, E. coli filamentation inducers, primary screen (AID 1178).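 Further: growth measured as culture turbidity by optical density at 650 nm; test concentration not given here.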 The settings on record: E. coli DRC39 acrAB, higher = more signal, called active from +8 up or from −8 down.
Experiment [8] is described as follows: growth of efflux-deficient E. coli DRC39 – strain DRC39, OD650, 48 h, E. coli filamentation inducers, primary screen (AID 1179).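 Further: screen aims at cell division blockers that make cells filament.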 The settings on record: E. coli DRC39 delta-acrAB growth, higher = more signal, called active from +8 up or from −8 down.
The nature of experiment [9]: viability profiling in RPMI8226 myeloma cells – cell-based, resazurin fluorescence, basal, 24 h, PK04 Diversity Set, profiling panel (AID 1180).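 Further: RPMI8826 multiple myeloma cell line at 5000 cells per well; test concentration not given here.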 The settings on record: higher = more signal.
Experiment [10] addresses E3 ubiquitin-protein ligase XIAP (Homo sapiens) (UniProt P98170). In words: small molecules binding XIAP protein – biophysical, small-molecule microarray, fluorescence 635 nm, primary screen (AID 1181).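 Further: score merges 667 nm emission and signal to noise over triplicate slides.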 The settings on record: higher = more signal.

Sequence of Dihydroorotate dehydrogenase (quinone), mitochondrial (Plasmodium falciparum (isolate 3D7)) (Q08210 whole entry, looked up): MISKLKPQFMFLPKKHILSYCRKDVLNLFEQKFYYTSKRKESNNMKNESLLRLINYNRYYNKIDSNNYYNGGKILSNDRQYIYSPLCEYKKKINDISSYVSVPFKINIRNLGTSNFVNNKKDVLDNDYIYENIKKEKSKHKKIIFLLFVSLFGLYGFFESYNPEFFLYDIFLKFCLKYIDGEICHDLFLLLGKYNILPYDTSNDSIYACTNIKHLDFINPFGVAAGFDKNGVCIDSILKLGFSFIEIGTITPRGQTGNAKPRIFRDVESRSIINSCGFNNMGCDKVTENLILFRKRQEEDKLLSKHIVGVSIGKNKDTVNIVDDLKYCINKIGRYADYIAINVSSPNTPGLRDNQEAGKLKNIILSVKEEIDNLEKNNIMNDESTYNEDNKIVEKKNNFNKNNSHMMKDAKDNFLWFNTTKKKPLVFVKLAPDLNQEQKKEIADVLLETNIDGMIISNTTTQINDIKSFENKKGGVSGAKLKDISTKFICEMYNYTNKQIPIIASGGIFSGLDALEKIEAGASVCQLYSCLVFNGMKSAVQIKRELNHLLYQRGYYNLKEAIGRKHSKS
Sequence of E3 ubiquitin-protein ligase XIAP (Homo sapiens) (P98170 whole entry, looked up): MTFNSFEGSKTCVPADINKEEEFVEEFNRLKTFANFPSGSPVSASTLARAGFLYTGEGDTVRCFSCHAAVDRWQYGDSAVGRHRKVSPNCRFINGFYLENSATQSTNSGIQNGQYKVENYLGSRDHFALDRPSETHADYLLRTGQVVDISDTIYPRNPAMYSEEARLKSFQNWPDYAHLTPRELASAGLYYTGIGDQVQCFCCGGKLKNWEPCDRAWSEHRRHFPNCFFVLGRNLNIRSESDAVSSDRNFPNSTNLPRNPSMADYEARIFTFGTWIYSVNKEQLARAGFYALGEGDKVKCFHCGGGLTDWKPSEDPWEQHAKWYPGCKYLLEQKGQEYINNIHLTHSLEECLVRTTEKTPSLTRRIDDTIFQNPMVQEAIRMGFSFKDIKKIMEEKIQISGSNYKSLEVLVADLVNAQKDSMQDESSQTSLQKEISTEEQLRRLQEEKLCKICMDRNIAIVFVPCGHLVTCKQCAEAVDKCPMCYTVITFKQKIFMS

With `CO[C@H]1O[C@H](CO)[C@@H](OC(=O)CCc2ccccc2)[C@@H]2OC(=O)[C@@H](Cc3ccc4ccccc4c3)C/C=C/C[C@H](Cc3ccc4ccccc4c3)C(=O)O[C@@H]12`, the z-score in experiment [1] is -0.826; in experiment [2] it was -0.998 (inactive); in [3] it was -0.333 (inactive); in experiment [5], -0.0558 (inactive); in experiment [6] it was -1.11 (inactive); in [7], 0.552 (inactive). The z-score was 0.9 (inactive) in experiment [8] and -0.591 in [9]. For the same compound, the composite z-score in experiment [4] was -1.32 (inactive); in experiment [10] it was 0.0302.

`COC(=O)C1=CC(c2ccc(CO)cc2)=CC(C2CC2)N(Cc2cc3c(cc2Br)OCO3)C=C1C(=O)OC` (stereo not given): the z-score in experiment [1] was -0.0995; in experiment [2] it was -3.02 (inactive); in [3], -1.42 (inactive); in experiment [5] it was 0.158 (inactive); in [6], -0.069 (inactive); in [7], 0.164 (inactive). For the same compound, the z-score in experiment [8] is -0.0391 (inactive); in experiment [9], -1.25. In addition, the figures for the composite z-score in [4] and in experiment [10] were -4.43 (inactive) and 0.172, respectively.

On to `CC(C)C[C@@H]1NC(=O)[C@H]2C[C@@H](C(=O)O)[C@@H](c3cccc(OCCO)c3)N2C1=O`, for which the z-score in experiment [1] is 0.109; in experiment [2], -0.25 (inactive); in experiment [3], -0.636 (inactive); in experiment [5], 0.202 (inactive); in [6], -0.79 (inactive); in experiment [7] it was -0.191 (inactive). For the same compound, the figures for the z-score in [8] and in experiment [9] were 0.421 (inactive) and 0.462, respectively. Further, the composite z-score in experiment [4] was -1.19 (inactive); in experiment [10] it was 0.0845.

Turning to `COc1ccc([Si](C)(C)[C@H]2[C@H](CC(=O)N(CCO)Cc3ccccc3)O[C@@]3(C(=O)N(Cc4ccc(N5C(=O)c6cccc7cccc5c67)cc4)c4ccccc43)[C@@H]2C)cc1`, the z-score in [1] was -1.14; in experiment [2] it was 1.21 (inactive); in experiment [3], -2.21 (inactive); in [5], 0.319 (inactive); in experiment [6] it was 2.45 (inactive); in experiment [7] it was -0.838 (inactive). Also, the results for the z-score in experiment [8] and in experiment [9] were -1.02 (inactive) and -2.14, respectively. Also, the composite z-score is -1.51 (inactive) in [4] and 0.177 in experiment [10].

In the case of `CC(C)N1C(=O)[C@@]2(Cc3ccccc31)c1ccccc1C(=O)N(Cc1ccccc1)[C@H]2c1ccc(CO)cc1`, the z-score in experiment [1] was -0.147; in experiment [2] it was 2.07 (inactive); in experiment [3] it was 0.144 (inactive); in experiment [5], 0.338 (inactive); in experiment [6], 1.69 (inactive); in experiment [7] it was 0.367 (inactive). For the same compound, the z-score in [8] is -0.665 (inactive); in experiment [9], 0.0769. In addition, the figures for the composite z-score in experiment [4] and in experiment [10] were -19.1 (active) and -0.337, respectively.

As to `C=CCNC(=O)[C@H]1[C@@H]2C(=O)O[C@@H](c3ccccc3)[C@@H](c3ccccc3)N2[C@@H](c2ccc(OCCO)cc2)[C@]12C(=O)Nc1ccc(C#Cc3ccc(OC)cc3)cc12`, the z-score in experiment [1] is -1.06; in experiment [2], 2.32 (inactive); in experiment [3], -0.512 (inactive); in experiment [5], 2.18 (inactive); in experiment [6], 3.66 (inactive); in [7] it was -0.672 (inactive). For the same compound, the values for the z-score in experiment [8] and in [9] were -0.995 (inactive) and -1.29, respectively. For the same compound, the composite z-score in experiment [4] is -2.27 (inactive); in [10], 1.29.

For the compound `COc1ccc([Si](C)(C)[C@H]2[C@H](CC(=O)N3CCC[C@H]3CO)O[C@@]3(C(=O)N(Cc4cccc(N5CCCCC5=O)c4)c4ccccc43)[C@@H]2C)cc1`, the z-score was 0.276 in [1]; -0.953 (inactive) in experiment [2]; -0.0453 (inactive) in experiment [3]; -0.234 (inactive) in experiment [5]; 0.64 (inactive) in experiment [6]; 0.957 (inactive) in [7]. For the same compound, the z-score in [8] was 0.965 (inactive); in [9], -0.185. Further, the composite z-score in [4] is -3.28 (inactive); in [10] it was -0.0126.

In the case of `CO[C@H]1O[C@H](CO)[C@@H](OC(=O)Nc2ccccc2)[C@@H]2OC(=O)[C@@H](Cc3ccccc3)C/C=C/C[C@H](Cc3ccccc3)C(=O)O[C@@H]12`, the z-score was -0.472 in [1]; 0.153 (inactive) in [2]; -2.22 (inactive) in experiment [3]; 0.0126 (inactive) in experiment [5]; 1.04 (inactive) in [6]; -0.409 (inactive) in [7]. The z-score was 0.582 (inactive) in experiment [8] and -0.381 in experiment [9]. Besides, the composite z-score in [4] is -1.38 (inactive); in experiment [10] it was 0.381.

For `O=C1C2C=CC(C(O)c3ccccn3)N(Nc3ccc([N+](=O)[O-])cc3)C2C(=O)N1c1ccccc1` (stereo not given), the z-score was -0.534 in experiment [1]; 0.512 (inactive) in experiment [2]; -0.494 (inactive) in experiment [3]; 1.17 (inactive) in experiment [5]; -0.841 (inactive) in experiment [6]; -0.63 (inactive) in experiment [7]. Further, the z-score was -0.462 (inactive) in experiment [8] and -1.03 in [9]. In addition, the figures for the composite z-score in experiment [4] and in experiment [10] were 0.128 (inactive) and 0.359, respectively.

In the case of `CC(C)[Si](C#Cc1ccccc1)(O[C@H](c1ccccc1)c1cn(Cc2ccccc2)nn1)C(C)C`, the z-score in experiment [1] is -0.001; in [2], -16.7 (active); in [3] it was 0.141 (inactive); in experiment [5] it was -0.571 (inactive); in experiment [6] it was -0.282 (inactive); in experiment [7], 1.67 (inactive). The z-score was 0.79 (inactive) in experiment [8] and 0.253 in experiment [9]. The composite z-score was -1.03 (inactive) in experiment [4] and -0.516 in experiment [10].

For the compound `Cc1ccc(S[C@]2(C(=O)NC(C)C)CC(=O)N(Cc3ccccc3)[C@@H]2c2ccc(CO)cc2)cc1`, the z-score in [1] is 0.15; in experiment [2], -0.0962 (inactive); in experiment [3], -0.792 (inactive); in experiment [5], 0.637 (inactive); in [6], -0.949 (inactive); in experiment [7] it was 1.19 (inactive). In addition, the z-score in experiment [8] is 1.62 (inactive); in [9] it was 1. Besides, the results for the composite z-score in experiment [4] and in experiment [10] were -1.33 (inactive) and -0.177, respectively.

`COC(=O)[C@]1(Cc2ccccc2N=[N+]=[N-])N=C(c2ccc(OCCCO)cc2)O[C@@H]1c1ccccc1CN=[N+]=[N-]`: the z-score in experiment [1] was -4.43; in experiment [2], 1.24 (inactive); in [3], -8.15 (active); in [5], 1.16 (inactive); in experiment [6] it was 1.94 (inactive); in experiment [7], -0.307 (inactive). For the same compound, the figures for the z-score in experiment [8] and in experiment [9] were -0.609 (inactive) and -7.07, respectively. For the same compound, the composite z-score in [4] is 1.71 (inactive); in [10], -0.0277.

As for `COC(=O)[C@@]1(Cc2ccccc2)[C@H]2c3cc(C(=O)N(C)C)n(Cc4nc5ccccc5[nH]4)c3C[C@H]2CN1C(=O)c1ccccc1`, the z-score in experiment [1] was 1.17; in experiment [2] it was -0.541 (inactive); in experiment [3] it was -0.204 (inactive); in [5], 0.92 (inactive); in experiment [6] it was -0.706 (inactive); in [7] it was 1.04 (inactive). For the same compound, the z-score in [8] was 0.0023 (inactive); in experiment [9], -0.139. The results for the composite z-score in experiment [4] and in experiment [10] were -0.862 (inactive) and 0.0747, respectively.
